# The list is not random: actives were taken first. Their share in the collection is about 7%.
# AHR act – human AHR activation. P35869. AHR-responsive luciferase reporter cells, luminescence. activation, % at 5 µM. hit rate 2.5% among 320,000. AID 2796; in the data active = activation above about 47%;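 note: 0% = vehicle wells and 100% = reference agonist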
# Target sequence (P35869 whole entry, looked up): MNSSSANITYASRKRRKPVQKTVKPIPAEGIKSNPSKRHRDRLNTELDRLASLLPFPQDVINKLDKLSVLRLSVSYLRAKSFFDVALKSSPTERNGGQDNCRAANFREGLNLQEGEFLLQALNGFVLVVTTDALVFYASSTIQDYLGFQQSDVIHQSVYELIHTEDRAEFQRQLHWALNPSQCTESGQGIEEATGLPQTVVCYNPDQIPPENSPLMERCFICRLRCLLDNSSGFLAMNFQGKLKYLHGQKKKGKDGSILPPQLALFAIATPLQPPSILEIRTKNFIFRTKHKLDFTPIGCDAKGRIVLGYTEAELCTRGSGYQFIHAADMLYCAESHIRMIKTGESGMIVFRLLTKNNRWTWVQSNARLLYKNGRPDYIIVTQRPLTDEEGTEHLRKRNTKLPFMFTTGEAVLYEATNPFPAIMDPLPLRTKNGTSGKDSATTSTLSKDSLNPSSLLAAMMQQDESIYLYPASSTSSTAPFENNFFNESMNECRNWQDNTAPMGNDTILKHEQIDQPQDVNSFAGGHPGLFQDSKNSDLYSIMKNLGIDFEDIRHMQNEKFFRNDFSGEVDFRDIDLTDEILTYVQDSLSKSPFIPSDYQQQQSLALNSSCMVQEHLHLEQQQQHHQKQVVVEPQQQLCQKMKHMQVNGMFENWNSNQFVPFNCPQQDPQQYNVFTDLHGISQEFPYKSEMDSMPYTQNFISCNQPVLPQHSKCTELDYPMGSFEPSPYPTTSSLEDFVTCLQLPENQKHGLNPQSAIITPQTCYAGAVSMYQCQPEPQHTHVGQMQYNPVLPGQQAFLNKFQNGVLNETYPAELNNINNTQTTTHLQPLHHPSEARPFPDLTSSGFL
# NR3A LBD binder – NR3A (human) ligand-binding domain modulation. AID 1259313. Tm shift relative to glycine control, % at 25 µM. NR3A LBD differential scanning fluorimetry, Tm shift; 0% = protein alone, 100% = glycine-bound protein. hit rate 2.5% among 340,000;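 active = melting temperature shift of at least 10% of the positive control shift, at one fixed dose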
# KLK7 zymogen act – activates the human kallikrein-7 zymogen; hit rate 0.9% among 370,000; activation, % at 7 µM; purified proKLK7, EDANS-DABCYL substrate fluorescence; 100% is mature enzyme control, 0% vehicle; P49862; AID 652039;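 active = activation above the mean of all tested compounds plus 3 SD, computed per campaign excluding outliers beyond control limits, cut at about 13% in these data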
# rCAG binder – molecules binding r(CAG) RNA repeats; inhibition, % at 3 µM; hit rate 1.3% among 370,000; r(CAG) RNA repeat, TO-PRO-1 dye displacement fluorescence;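 active = inhibition above the plate cutoff, the mean of all test compounds on that plate plus 3 SD, cut at about 35% in these data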;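 note: 0% = DMSO alone and 100% = 100 µM mitoxantrone as full dye displacement; higher means more dye released from RNA so lower well fluorescence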
# ADAM10 inh – inhibits human ADAM10 | O14672 | recombinant ADAM10, EDANS/DABCYL FRET peptide cleavage, 3 h | hit rate 0.62% among 370,000 | inhibition, % at 7 µM;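 active = inhibition above a per-campaign cutoff equal to the mean of compounds falling between control-based bounds plus 3 SD, cut at about 20% in these data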;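 note: 0% = DMSO wells while the 100% control is not disclosed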
# ADAM17 inh – inhibits human ADAM17. hit rate 0.83% among 370,000. P78536. inhibition, % at 6.95 µM. recombinant ADAM17, EDANS/DABCYL FRET peptide cleavage;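 active = inhibition above the mean of compounds lying between control limits plus 3 SD, set per campaign, cut at about 8.5% in these data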;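 note: 0% = DMSO-only wells as the low control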
# rCAG bind conf – r(CAG) RNA repeat binding, confirmation. shares compounds with rCAG binder. TO-PRO-1 dye displacement fluorescence. inhibition, % at 3 µM. hit rate 70% among 4,300. AID 652065;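 active = inhibition above a per-plate cutoff, the mean inhibition of sample wells plus 3 SD, cut at about 35% in these data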;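 note: loss of TO-PRO-1 fluorescence as compound displaces dye from 1x1 AA loop RNA; 0% = DMSO only wells and 100% = 100 µM mitoxantrone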
# dCAG dye counter – DNA CAG dye complex inhibition counter-screen; d(CAG) DNA oligo TO-PRO-1 dye displacement, fluorescence; shares compounds with rCAG binder; inhibition, % at 3 µM; hit rate 94% among 4,300;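 active = inhibition above its plate's cutoff, the mean test-well inhibition plus 3 SD, cut at about 4.8% in these data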;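 note: 0% = DNA dye mix with DMSO and 100% = 100 µM mitoxantrone; hits displace the dye from DNA and so lower well fluorescence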
# KLK7 act conf – proKLK7 activation, confirmation | shares compounds with KLK7 zymogen act | purified proKLK7, EDANS-DABCYL substrate fluorescence; scaled: vehicle 0, mature enzyme 100 | activation, % at 7 µM | hit rate 68% among 3,200 | AID 686949;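 active = activation, as change over the incubation, above the mean of all tested compounds plus 3 SD, cut at about 13% in these data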
# EDANS interfere – counter-screen for kallikrein-7 activators: EDANS-DABCYL optical interference; shares compounds with KLK7 zymogen act; EDANS-DABCYL substrate fluorescence interference, no enzyme, 4 h; solvent 0%, active enzyme control 100%; activation, % at 7 µM; hit rate 80% among 3,200;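 active = activation above the all-compound mean plus 3 SD, ignoring values outside control-based bounds, cut at about 4.8% in these data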;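 note: value is the 4 h activation minus the activation read at time zero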
# ADAM10 confirm – confirmation of inhibitors of human ADAM10. shares compounds with ADAM10 inh. inhibition, % at 6.95 µM. hit rate 1% among 2,100. ADAM10 QFRET peptide cleavage, EDANS fluorescence. AID 743208;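 active = inhibition above about 20% chosen separately for each screening run, limit read from the data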;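 note: 0% = DMSO wells and 100% = marimastat wells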
# ADAM17 counter – ADAM17 inhibition, counter-screen for ADAM10 exosite hits. ADAM17 QFRET peptide cleavage, EDANS fluorescence. shares compounds with ADAM10 inh. AID 743214. inhibition, % at 6.95 µM. hit rate 0.5% among 2,100;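 active = mean triplicate inhibition above the solvent-only control wells' mean plus 3 SD, cut at about 12% in these data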;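 note: 0% = DMSO wells and 100% = marimastat wells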
# ADAM10 counter – inhibits human ADAM10 in ADAM17 exosite counter-screen; inhibition, % at 6.95 µM; hit rate 47% among 2,900; shares compounds with ADAM17 inh; recombinant ADAM10, EDANS/DABCYL FRET peptide cleavage, 3 h;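 active = mean inhibition over the triplicate runs exceeds the activity threshold set in the earlier primary screen, cut at about 20% in these data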;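 note: 0% = DMSO wells and 100% = marimastat wells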
# ADAM17 confirm – human ADAM17 inhibition, confirmation | shares compounds with ADAM17 inh | recombinant ADAM17, EDANS/DABCYL QFRET peptide cleavage | inhibition, % at 6.95 µM | hit rate 65% among 2,900 | AID 743257;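 active = mean inhibition across replicates above the hit cutoff set in the primary screen, cut at about 8.5% in these data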;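 note: 0% = DMSO wells and 100% = marimastat wells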
# The depositor's hits bear a star; i = inactive; . = no result given.
SMILES,AHR act,NR3A LBD binder,KLK7 zymogen act,rCAG binder,ADAM10 inh,ADAM17 inh,rCAG bind conf,dCAG dye counter,others
Cc1cc(OCC(=O)NC(Cc2ccc(Cl)cc2)C(=O)O)c2c3c(c(=O)oc2c1)CCC3 (stereo not given),0,-3,7,54*,i,-197,54*,16*,
CN(C)CCN=Cc1c(O)n(CCC2=CCCCC2)c(=O)[nH]c1=O,-1,0,27*,1,7,0,.,.,KLK7 act conf=1;EDANS interfere=0
O=C1NC(=O)N(Cc2ccco2)C(=O)/C1=C/C=C/c1ccco1,0,2,0,50*,-22,-9,32,14*,
C[n+]1c2ccccc2nc2ccc(NCCO)cc21,8,-3,0,3,2,-3,.,.,
O=C(O)CCC(=O)NCCC1=c2ccccc2=N/C1=C\c1c(O)n(Cc2ccc(F)cc2)c(=S)[nH]c1=O,16,1,3,35*,-13,-7,37*,13*,
O=c1oc2ccccc2c(O)c1C(c1ccc([N+](=O)[O-])cc1)c1c(O)c2ccccc2oc1=O,.,-1,0,96*,19,5,94*,76*,
Cc1c(P(=S)(c2ccccc2)c2ccccc2)c2ccccc2n1C,.,.,.,.,-5,-3,.,.,
O=C(Nc1cc(Cl)cc(Cl)c1)N1Cc2ccccc2-n2nncc2C1,.,.,0,3,1,-4,.,.,
O=C1NC(=O)N(Cc2ccccc2Cl)C(=O)/C1=C/c1cccs1,-3,-1,0,56*,-10,-5,3,2,
CCOC(=O)CC[C@@H]1CC[C@]2(CCCN(Cc3cccnc3)C2)O1,.,.,-1,1,-5,-4,.,.,
O=C(CN1C(=O)[C@@H](Cc2ccc(O)cc2)N=C(c2ccccc2)c2ccccc21)NC1CCCCC1,.,.,0,4,3,1,.,.,
CN1CCN(c2ccc3c(c2)S(=O)(=O)c2ccccc2C3=O)CC1,43,0,20*,-10,6,0,.,.,KLK7 act conf=5;EDANS interfere=4.2*
Cc1ccc(/C=C2\C(=O)NC(=S)N(c3cccc(F)c3)C2=O)o1,19,-2,0,45*,-3,-5,49*,20*,
CNc1ccc2oc(C[C@H]3O[C@@]4(CC[C@H]3C)O[C@H]([C@H](C)C(=O)c3ccc[nH]3)[C@H](C)C[C@H]4C)nc2c1C(=O)O,0,0,3,79*,-12,-8,38*,7.3*,
Cc1c(CC(=O)N2C[C@H]3C[C@@H](C2)c2cccc(=O)n2C3)c(=O)oc2c(C)c(O)ccc12,-2,1,65*,2,i,i,.,.,KLK7 act conf=68*;EDANS interfere=72*
Cc1cc(/C=C2\C(=O)NC(=O)N(Cc3ccccc3)C2=O)c(C)n1-c1ccc(Cl)c(C(=O)O)c1,1,-3,0,43*,-19,0,65*,24*,
Cc1ccc(N2C(=O)NC(=O)/C(=C\C=C\c3ccco3)C2=O)cc1C,1,2,0,36*,-7,-2,10,6.2*,
Cc1c(CCC(=O)N2C[C@H]3C[C@@H](C2)c2cccc(=O)n2C3)c(=O)oc2c(C)c(O)ccc12,.,.,84*,0,i,i,.,.,KLK7 act conf=73*;EDANS interfere=78*
CN1c2ccc(Br)cc2[C@@H]2NCC[C@@H]2[C@@H]1CO,.,.,1,2,-191,-44,.,.,
COC(=O)C1=C(c2ccc(F)cc2OCc2ccccc2)C[C@@H]2CC[C@H]1N2C(=O)NCc1ccc(F)cc1,-2,-1,0,3,6,4,.,.,
CC(C)S(=O)(=O)N1Cc2ccc(Br)cc2-n2nncc2C1,.,.,0,1,-19,0,.,.,
CC12Nc3ccccc3C(=O)N1Cc1cnnn1-c1ccccc12 (stereo not given),.,.,12,0,i,-169,.,.,
O=C1CC(=O)N(Cc2ccccc2)C(=S)N1,-1,-1,0,72*,-1,-2,10,4,
CC(C)c1ccc(C(c2c(O)c3ccccc3oc2=O)c2c(O)c3ccccc3oc2=O)cc1,.,.,0,94*,23*,9.6*,95*,82*,ADAM10 confirm=8;ADAM17 counter=1;ADAM10 counter=34*;ADAM17 confirm=23*
Cc1c(CC(=O)N2C[C@H]3C[C@@H](C2)c2cccc(=O)n2C3)c(=O)oc2cc(O)c(Cl)cc12,2,-2,73*,1,i,i,.,.,KLK7 act conf=60*;EDANS interfere=68*
SMILES,AHR act,NR3A LBD binder,KLK7 zymogen act,rCAG binder,ADAM10 inh,ADAM17 inh,rCAG bind conf,dCAG dye counter,others
O=C1NC(=O)N(Cc2ccccc2)C(=O)/C1=C\C=C\c1ccco1,-3,1,0,55*,1,2,15,6.5*,
C[N+]1=C(N)NC2=C3CCCCC3ONC2C1 (stereo not given),.,.,.,.,-12,-4,.,.,
C[C@H](NC(=O)OCc1ccccc1)C(=O)NC(Cc1ccccc1)P(=O)(Oc1ccccc1)Oc1ccccc1 (stereo not given in full),.,.,0,4,13,3,.,.,
Cc1ccc(-[n+]2c(Cc3nn(-c4ccccc4)c(C)[n+]3-c3ccc(C)cc3)nn(-c3ccccc3)c2C)cc1,.,.,0,9,-6,-4,.,.,
CCOc1ccc(N2C(=O)/C(=C/c3ccc(C)o3)C(=O)NC2=S)cc1,3,-3,0,36*,-1,-1,45*,17*,
CCn1c(O)c(C=Nc2ccc(S(N)(=O)=O)cc2)c(=O)n(CC)c1=S,2,-5,0,17,-13,0,.,.,

# Screens deposited in PubChem BioAssay by several laboratories.
